Measured values published in PubChem BioAssay (Tox21).
Results filed as inconclusive are left out. The source made the active and inactive calls. Calls come from the whole dose curve; as a rule, active = well fitted cell-killing curve with a large enough effect in the repeat runs; inconclusive = weak or mixed curves, or effect the other way; inactive = flat fitted curve, though single readings scatter.

Test: qHTS assay to identify small molecule antagonists of the retinoid acid receptor (RAR) signaling pathway - cell viability counter screen (AID 1159551); note: nearly all actives have a fitted effect of over 35% in size
Conditions: C3RL4 cells viability, ATP luminescence (CellTiter-Glo), 6 h; series mostly up to 92.4 µM; activity change, negative = cytotoxicity: at the top concentration
Procedure, shortened: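 In this counter screen, the RARE-luciferase line C3RL4 was exposed for 6 h at 37 C and 5% CO2 to compounds with retinol at 1 uM final. Cellular ATP, read by luminescence, served as the viability measure.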
% is set by controls: 0 for no effect and ±100 for the full control effect.

| SMILES | activity change, negative = cytotoxicity |
| --- | --- |
| CC1CCc2nccnc21 (stereo unspecified) | 2.89% (inactive) |
| CNC1CCCN(c2c(F)cc3c(=O)c(C(=O)O)cn(C4CC4)c3c2OC)C1 (stereo unspecified) | -0.983% [at 42.5 µM] (inactive) |
| O=NN(CCCl)C(=O)NCCCl | -0.481% [at 42.5 µM] (inactive) |
| CC[C@H]1OC(=O)[C@H](C)[C@@H](O[C@H]2C[C@@](C)(OC)[C@@H](O)[C@H](C)O2)[C@H](C)[C@@H](O[C@@H]2O[C@H](C)C[C@H](N(C)C)[C@H]2O)[C@](C)(O)C[C@@H](C)/C(=N\OCOCCOC)[C@H](C)[C@@H](O)[C@]1(C)O | 2.49% [at 42.5 µM] (inactive) |
| CCCCOC(=O)CCCCC(=O)OCCCC | 1.23% (inactive) |
| CCc1ccc(C)cc1 | 1.89% (inactive) |
| CC(=O)OCC1=C(C(=O)O)N2C(=O)[C@@H](NC(=O)CSc3ccncc3)[C@H]2SC1 | -1.38% [at 42.5 µM] (inactive) |
| COC(CC(C)CCCC(C)(C)O)OC (stereo unspecified) | -0.812% (inactive) |
| O=C(O)/C=C/c1ccc(O)c(O)c1 | -1.39% (inactive) |
| O=C1NC(=O)c2cccc3cccc1c23 | -1.26% (inactive) |
| O=[N+]([O-])c1ccc2ncccc2c1 | 5.51% (inactive) |
| Cc1cn([C@H]2C[C@H](F)[C@@H](CO)O2)c(=O)[nH]c1=O | 6.14% [at 42.5 µM] (inactive) |
| CCCCCCOC(=O)CCCCC | 1.17% (inactive) |
| CCC(C)(C)C(=O)O | 2.54% (inactive) |
| CC1=CC[C@@H]2C[C@H]1C2(C)C | -0.147% [at 19 µM] (inactive) |
| CCC1CCC(CCC(=O)O)C1 (stereo unspecified) | -1.83% (inactive) |
| Nc1c(Cl)cc(Cl)cc1[N+](=O)[O-] | -0.0461% (inactive) |
| CC(CCc1ccc(O)cc1)NCCc1ccc(O)c(O)c1 (stereo unspecified) | 5.88% [at 42.5 µM] (inactive) |
| c1ccc(CCCc2ccncc2)cc1 | -2.71% (inactive) |
| COc1ccc(-n2nc(C(F)F)cc2-c2ccc(S(C)=O)cc2)cc1 (stereo unspecified) | 1.03% (inactive) |
| O=C(NS(=O)(=O)/C=C/c1ccccc1)c1ccc(F)cc1Cl | -1.33% (inactive) |
